Most compounds without a hit are left out; they make up all but 4% or so of the library.
697 NFkB inh: inhibitors of the PMA/ionomycin-induced NF-kB reporter in 697 B cells. 697 B-cell NF-kB luciferase reporter, 16 h. 330,000 compounds, 0.33% hits. AID 435022. inhibition, % at 4 µM; in the data active = inhibition above about 35%
Mdm2 MdmX PPI: disrupts the human Mdm2-MdmX interaction; AID 485346; 330,000 compounds, 3% hits; SaOS-2 split-luciferase Mdm2/MdmX complementation, luminescence; inhibition, % at 8 µM;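 active = inhibition of at least 50% at 8 µM in the primary screen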
Beta apoptosis: blocks beta cell apoptosis; AID 435005; protection from apoptosis, % (no concentration beside the values); 300,000 compounds, 0.8% hits; INS-1E cytokine-induced death, ATP luminescence, 48 h; percent of positive-control rescue, neutral wells zero;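 active = Every replicate reaches about 75%, or at least half do and their mean reaches it too, limit read from the data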;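 note: 0% = cytokine-treated negative control wells and 100% = positive control rescue; higher means more ATP so stronger rescue from cytokine killing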
Gli-Sufu antag: blocks Gli-Sufu signaling in a luciferase reporter; Sufu-KO-LIGHT fibroblasts, Gli luciferase reporter luminescence; 340,000 compounds, 0.74% hits; inhibition, % at 5 µM; AID 588413;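 active = inhibition above about 55%, limit read from the data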;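 note: 0% = DMSO-treated cells and 100% = wells with medium but no cells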
Jurkat NFkB inh: inhibitors of the PMA/ionomycin-induced NF-kB reporter in Jurkat cells | inhibition, % at 4 µM | AID 435003 | 330,000 compounds, 0.53% hits | PMA/ionomycin-induced NF-kB luciferase reporter, luminescence; in the data active = inhibition above about 50%
Mdm2 MdmX conf: human Mdm2/MdmX binding inhibition, confirmed; luminescent assay; 10,000 compounds, 55% hits; shares compounds with Mdm2 MdmX PPI; inhibition, % at 8 µM; in the data active = inhibition above about 40%
FLuc counter: counter-screen for Mdm2/MdmX inhibitors: full-length luciferase | shares compounds with Mdm2 MdmX PPI | 6,200 compounds, 77% hits | SaOS-2 full-length luciferase counterscreen, luminescence | inhibition, % at 8 µM;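 active = mean inhibition at 8 µM reaching about 37%, which flags the compound as non-specific, limit read from the data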;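 note: p53-null SaOS-2 cells with luciferase driven by a doxycycline-inducible promoter; compound on cells about two nights before reading with doxycycline added after day one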
* hit, by the source's call.

CC1CCCN(S(=O)(=O)c2ccc(NC(=O)CNC3CCCC3)cc2)C1 (centres undefined) was read as 697 NFkB inh -17.2, Mdm2 MdmX PPI 23.0, Beta apoptosis -2.9, Gli-Sufu antag 12.1 and Jurkat NFkB inh -8.3.
CCN1C(=O)c2cccc3c(NC(=O)c4ccc(S(=O)(=O)N5CCOCC5)cc4)ccc1c23 was read as 697 NFkB inh 30.6, Mdm2 MdmX PPI 51.2*, Beta apoptosis -1.5, Gli-Sufu antag 12.7, Jurkat NFkB inh -6.1, Mdm2 MdmX conf 49.0* and FLuc counter 93.5*.
COc1ccccc1C(=O)NCc1nnc(SCC(=O)Nc2nccs2)n1C was read as 697 NFkB inh 7.1, Mdm2 MdmX PPI 17.6, Beta apoptosis 0.9, Gli-Sufu antag -24.3 and Jurkat NFkB inh 1.5.
Cc1ccc(SCc2cc(=O)[nH]c(/N=C(\N)Nc3ccc(C)c(C)c3)n2)cc1 was read as 697 NFkB inh 14.9, Mdm2 MdmX PPI 16.1, Beta apoptosis -0.3, Gli-Sufu antag 25.8 and Jurkat NFkB inh 16.9.
Screening CCS(=O)(=O)c1ncc(Cl)c(C(=O)Nc2ccc(C)cc2)n1 returned 697 NFkB inh -62.9, Mdm2 MdmX PPI 86.6*, Beta apoptosis -30.7, Gli-Sufu antag 22.4, Jurkat NFkB inh 14.1, Mdm2 MdmX conf 78.0* and FLuc counter 57.4*.
`Cc1ccc(NCc2ccc(O)c3ncccc23)cc1` gave 697 NFkB inh -34.0, Mdm2 MdmX PPI 75.9*, Beta apoptosis 1.8, Gli-Sufu antag -9.7, Jurkat NFkB inh 13.0, Mdm2 MdmX conf 71.5* and FLuc counter 66.1*.
CCn1c(SCC(=O)Nc2cccc(NC(C)=O)c2)nc2c([nH]c3ccccc32)c1=O was read as 697 NFkB inh 5.2, Mdm2 MdmX PPI 78.0*, Gli-Sufu antag 7.8, Jurkat NFkB inh -0.5 and Mdm2 MdmX conf 30.6.
CCOc1ccc2oc(C(=O)O)c(C)c2c1 was read as 697 NFkB inh 25.1, Mdm2 MdmX PPI -14.6, Beta apoptosis -0.9, Gli-Sufu antag -2.8 and Jurkat NFkB inh 12.6.
COc1ccc(N(Cc2ccccc2)S(=O)(=O)c2cccc(C(=O)Nc3ccccn3)c2)cc1 was read as 697 NFkB inh 6.6, Mdm2 MdmX PPI 57.2*, Beta apoptosis 6.3, Gli-Sufu antag 4.7, Jurkat NFkB inh 2.8 and Mdm2 MdmX conf 10.6.
For Cc1cc(OCc2cc(C(=O)N(C)CCc3cnn(C)c3)no2)cc(C)c1Cl the results were 697 NFkB inh -181.3, Mdm2 MdmX PPI -73.9, Beta apoptosis 6.9, Gli-Sufu antag -8.2 and Jurkat NFkB inh -103.6.
O=[N+]([O-])c1ccc(Nc2nc(N/N=C/c3cccc(F)c3)nc(N3CCCC3)n2)cc1 was read as 697 NFkB inh 31.9, Mdm2 MdmX PPI 43.4, Beta apoptosis 23.8, Gli-Sufu antag 7.3 and Jurkat NFkB inh -0.2.
O=C1NC[C@H](c2ccccc2)OC(=O)[C@H](Cc2ccc(F)cc2)C/C=C\C[C@@H]1CC(=O)N(CCO)Cc1ccccc1 was read as 697 NFkB inh 2.9, Mdm2 MdmX PPI 16.1, Beta apoptosis 1.6, Gli-Sufu antag 0.6 and Jurkat NFkB inh -5.5.
Screening CC(C)c1cccc(C(C)C)c1OC(=O)[C@H]1OC(c2ccc(Br)cc2)=C[C@@H]1c1ccc(Br)cc1 returned 697 NFkB inh 0.3, Mdm2 MdmX PPI 60.6*, Beta apoptosis 15.7, Gli-Sufu antag 3.7, Jurkat NFkB inh 7.0 and Mdm2 MdmX conf -3.4.
For COc1cccc(Nc2nc(N)nc(CCl)n2)c1 the results were 697 NFkB inh 8.8, Mdm2 MdmX PPI 49.9, Beta apoptosis -11.3, Gli-Sufu antag 0.2 and Jurkat NFkB inh 7.2.
Screening Cc1cc2nc(CCN3CCOCC3)n(S(=O)(=O)c3ccc(C(C)(C)C)cc3)c2cc1C returned 697 NFkB inh 2.8, Mdm2 MdmX PPI 52.1*, Beta apoptosis -4.9, Gli-Sufu antag -8.6, Jurkat NFkB inh 1.1 and Mdm2 MdmX conf 24.9.
C=CC[C@@H](CC(=O)N(CCO)Cc1ccccc1)C(=O)N[C@@H](COC(=O)[C@@H](CC=C)Cc1ccc(F)cc1)Cc1ccccc1 was read as 697 NFkB inh -6.7, Mdm2 MdmX PPI 62.7*, Beta apoptosis 12.7, Gli-Sufu antag 16.2, Jurkat NFkB inh 2.2 and Mdm2 MdmX conf 12.2.
CCN(CC(=O)Nc1ccc(NC(C)=O)cc1)C(=O)c1n[nH]c(=O)c2ccccc12 was read as 697 NFkB inh 7.5, Mdm2 MdmX PPI -18.0, Beta apoptosis 1.6, Gli-Sufu antag -9.2 and Jurkat NFkB inh 13.9.
`COc1ccc([N+](=O)[O-])cc1NC(=O)CC1SC(=Nc2cccc(C)c2C)N(/N=C/c2cccc(OC)c2OC)C1=O` (centres undefined) gave 697 NFkB inh -4.2, Mdm2 MdmX PPI 2.0, Gli-Sufu antag -4.5 and Jurkat NFkB inh -5.1.
For COC(=O)C1=C(C)N(Cc2ccccc2)C(=NCc2cc(OC)c(OC)c(OC)c2)N[C@H]1c1cccc(F)c1 the results were 697 NFkB inh -8.2, Mdm2 MdmX PPI 62.4*, Beta apoptosis -3.7, Gli-Sufu antag 8.2, Jurkat NFkB inh 6.1 and Mdm2 MdmX conf 21.7.
For O=C(Nc1cccc(-c2csc(Nc3ccccc3)n2)c1)c1ccccc1 the results were 697 NFkB inh -93.8, Mdm2 MdmX PPI -8.0, Beta apoptosis 37.4, Gli-Sufu antag -68.1 and Jurkat NFkB inh -57.1.
`O=C(CCN1C(=O)/C(=C/c2ccccc2F)SC1=S)NCCCn1ccnc1` gave 697 NFkB inh -46.3, Mdm2 MdmX PPI -0.3, Gli-Sufu antag 9.0 and Jurkat NFkB inh 1.8.
Screening CCCOc1ccc(NC(=O)CC2C(=O)N(CC)C(=S)N2CCCN2CCN(Cc3ccccc3)CC2)cc1 (centres undefined) returned 697 NFkB inh 5.5, Mdm2 MdmX PPI 81.1*, Beta apoptosis 13.2, Gli-Sufu antag -2.8, Jurkat NFkB inh -10.2, Mdm2 MdmX conf 46.5* and FLuc counter 65.5*.
Screening COc1cc(CCC(=O)OCC(=O)NCCc2ccc(S(N)(=O)=O)cc2)cc(OC)c1OC returned 697 NFkB inh 14.6, Mdm2 MdmX PPI 12.9, Beta apoptosis -1.8, Gli-Sufu antag 5.9 and Jurkat NFkB inh -15.8.
Screening COCC(C)n1c(SCC(=O)NC(=O)NC2CCCC2)nc2ccccc2c1=O (centres undefined) returned 697 NFkB inh 22.5, Mdm2 MdmX PPI 8.9, Beta apoptosis -10.5, Gli-Sufu antag 5.8 and Jurkat NFkB inh 7.4.

From PubChem
